According to the OligoGym collection:

Molecular target: RDH8
Test: pooled miR-30 sensor sort-seq; sequence = guide strand
Conditions: shRNA
Further: reference of the scale not given here.

Row | Sequence | sensor-assay potency score (higher = more potent)
1 | TAGCGGATGTTGGTCTGTCGGC | -1.33
2 | TTGAAGGCCAAGGTTGAGGAGG | -0.704
3 | ATCACTGCACACGTCCAGCTGG | -0.715
4 | TTGGTGTCAAAGACATTCTGCA | 0.0313
5 | TACAGCTGAGACACTGGGCCAC | 0.00741
6 | TTGACGAGACGGACAGCTCCGA | -0.0536
7 | ATGAAGAGTCTGTTCATCCTTT | 0.345
8 | ATCGTTGAAGATGACACCCTGC | 0.0457
9 | TTGAGCGTGGTCAGCGGCGAGT | -1.34
10 | TCAAACTCGGTGACCACGGGGC | -0.118
11 | TCGAGTCGAGCTGATGACGTTG | -0.883

Molecular target: RECQL4
Test: as above
Conditions: shRNA

Row | Sequence | sensor-assay potency score (higher = more potent)
12 | AACAGCATCTGTGTCTTCCTCA | 0.181
13 | TTTCTTCCGCCACTTCTGCTTC | -1.04
14 | TTCTGCAGGACAGATTCCCGTT | -0.459
15 | TTGAAAACGTTTGCCTTGCAGC | -0.47
16 | TTGGTTGTGACTGTGGCACCAC | 0.278
17 | TTCTGCTTCATGTTGAGCCGTA | 0.124
18 | TAGCACAGCAAAGTCTCGATGG | -0.495
19 | TTGTGGTGAAGGAACCAGTGGC | 0.104
20 | TTATTCTGCATTTTGGAGCCTC | 0.116
21 | TATTTTCTCCAGAAGCGTCGGT | 0.184
22 | TTCAGGAAACAAGACTCCTTGG | -0.807
23 | TAGAGTGGCAGCACGGTGGGGT | 0.669

Molecular target: RELA
Test: as above
Conditions: shRNA

Row | Sequence | sensor-assay potency score (higher = more potent)
24 | TAGCCATTGATCTTGATGGTGG | -0.637
25 | TTCATCATCAAACTGCAGCTGC | 0.151
26 | TTTACGTTTCTCCTCAATCCGG | -0.69
27 | TTGAGCTCGGCAGTGTTGGGGG | 0.294
28 | TATCTGTGCTCCTCTCGCCTGG | -1
29 | TCAATGATCTCCACATAGGGGC | -0.148
30 | TTGGGGACAGAAGCTGAGCTGC | -1.1
31 | TTACGTTTCTCCTCAATCCGGT | 0.444
32 | TTGTCGGTGCACATCAGCTTGC | -0.891
33 | TTTCCTACAAGCTCGTGGGGGT | -0.0432
34 | TTCTATAGGAACTTGGAAGGGG | 0.628
35 | TTTCTGCACCTTGTCACACAGT | -0.991

Molecular target: REPS2
Test: as above
Conditions: shRNA

Row | Sequence | sensor-assay potency score (higher = more potent)
36 | TAAATATGGAATCTGAACCTTA | -0.238
37 | TTGACATAGTACTCGCGCTGTT | -0.809
38 | TTTGACACAGTCAAACATCTAT | -0.0627
39 | TAGTACTTTTCAAAGCTTGTTT | -0.389
40 | TTTTCTGGTCTGAATTTCCTAC | -0.484
